The target of assay [1] is Mast/stem cell growth factor receptor Kit (Homo sapiens) (UniProt P10721). The conditions noted are these: at 1 µM.
Assay [2] shares this target. The conditions noted are these: at 10 µM.
The target of assay [3] is Proto-oncogene tyrosine-protein kinase Src (Homo sapiens) (UniProt P12931). The conditions noted are these: at 1 µM.
Assay [4] has the same target. The conditions noted are these: at 10 µM.
Assay [5] deals with Serine/threonine-protein kinase mTOR (Homo sapiens) (UniProt P42345). The settings on record: at 1 µM.
For assay [6] the target is unchanged. The conditions noted are these: at 10 µM.
The target is the same in assay [7]. The settings on record: at 1 µM. The source holds these as a separate data set.
Assay [8] shares this target. The conditions noted are these: at 10 µM. This is another data set of the same source.
In assay [9] the target is Ribosomal protein S6 kinase beta-1 (Homo sapiens) (UniProt P23443). The conditions noted are these: at 1 µM.
Ribosomal protein S6 kinase beta-1 (Homo sapiens), sequence (P23443 whole entry, looked up): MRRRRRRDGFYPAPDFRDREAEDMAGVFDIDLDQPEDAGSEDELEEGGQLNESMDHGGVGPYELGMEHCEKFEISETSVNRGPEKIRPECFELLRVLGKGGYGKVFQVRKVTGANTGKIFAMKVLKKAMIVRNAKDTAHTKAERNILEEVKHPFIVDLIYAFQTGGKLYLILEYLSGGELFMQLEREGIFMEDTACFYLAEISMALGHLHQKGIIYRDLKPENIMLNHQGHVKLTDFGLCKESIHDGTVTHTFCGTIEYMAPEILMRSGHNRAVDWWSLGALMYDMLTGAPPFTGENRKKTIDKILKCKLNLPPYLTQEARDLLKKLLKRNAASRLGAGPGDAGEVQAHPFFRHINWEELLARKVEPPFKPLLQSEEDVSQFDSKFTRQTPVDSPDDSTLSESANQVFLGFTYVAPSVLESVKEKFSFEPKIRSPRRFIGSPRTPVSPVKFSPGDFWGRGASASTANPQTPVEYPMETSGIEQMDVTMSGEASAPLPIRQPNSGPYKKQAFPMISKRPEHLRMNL
Assay [10] has the same target. The settings on record: at 10 µM.
Assay [11] concerns the target Serine/threonine-protein kinase Nek6 (Homo sapiens) (UniProt Q9HC98). The conditions noted are these: at 1 µM.
In assay [12] the target is Serine/threonine-protein kinase Nek7 (Homo sapiens) (UniProt Q8TDX7). The conditions noted are these: at 1 µM.
Serine/threonine-protein kinase Nek7 (Homo sapiens), sequence (Q8TDX7 whole entry, looked up): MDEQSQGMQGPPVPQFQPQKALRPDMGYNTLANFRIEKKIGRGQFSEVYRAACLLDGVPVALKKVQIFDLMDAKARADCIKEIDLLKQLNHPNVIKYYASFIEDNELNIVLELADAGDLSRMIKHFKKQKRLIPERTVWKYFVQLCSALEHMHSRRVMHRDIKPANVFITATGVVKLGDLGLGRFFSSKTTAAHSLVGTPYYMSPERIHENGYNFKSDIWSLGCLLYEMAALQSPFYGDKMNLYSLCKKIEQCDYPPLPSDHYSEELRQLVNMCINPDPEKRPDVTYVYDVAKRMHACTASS
The target is the same in assay [13]. The settings on record: at 10 µM.
In assay [14] the target is T1, Serine/threonine-protein kinase NLK (Homo sapiens) (UniProt Q9UBE8).
T1 sequence (whole entry): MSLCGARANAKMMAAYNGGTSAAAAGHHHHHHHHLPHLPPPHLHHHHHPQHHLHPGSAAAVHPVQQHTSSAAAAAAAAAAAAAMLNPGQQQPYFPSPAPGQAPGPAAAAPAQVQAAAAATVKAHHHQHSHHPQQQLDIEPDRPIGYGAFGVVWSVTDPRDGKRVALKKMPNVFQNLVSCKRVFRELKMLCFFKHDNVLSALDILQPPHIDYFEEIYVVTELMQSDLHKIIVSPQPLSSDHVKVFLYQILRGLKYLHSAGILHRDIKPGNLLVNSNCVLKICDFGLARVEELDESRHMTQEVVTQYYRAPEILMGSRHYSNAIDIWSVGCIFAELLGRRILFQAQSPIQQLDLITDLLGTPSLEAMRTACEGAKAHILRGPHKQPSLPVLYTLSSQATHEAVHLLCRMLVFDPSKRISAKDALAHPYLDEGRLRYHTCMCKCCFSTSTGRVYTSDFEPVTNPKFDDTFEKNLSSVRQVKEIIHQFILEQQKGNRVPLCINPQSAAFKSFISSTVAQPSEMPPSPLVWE
The settings on record: at 1 µM.

The target in assay [15] is T1, Serine/threonine-protein kinase NLK (Homo sapiens). The conditions noted are these: at 10 µM.
For assay [16], the target named is Serine/threonine-protein kinase PAK 2 (Homo sapiens) (UniProt Q13177). The settings on record: at 1 µM.
Serine/threonine-protein kinase PAK 2 (Homo sapiens), sequence (Q13177 whole entry): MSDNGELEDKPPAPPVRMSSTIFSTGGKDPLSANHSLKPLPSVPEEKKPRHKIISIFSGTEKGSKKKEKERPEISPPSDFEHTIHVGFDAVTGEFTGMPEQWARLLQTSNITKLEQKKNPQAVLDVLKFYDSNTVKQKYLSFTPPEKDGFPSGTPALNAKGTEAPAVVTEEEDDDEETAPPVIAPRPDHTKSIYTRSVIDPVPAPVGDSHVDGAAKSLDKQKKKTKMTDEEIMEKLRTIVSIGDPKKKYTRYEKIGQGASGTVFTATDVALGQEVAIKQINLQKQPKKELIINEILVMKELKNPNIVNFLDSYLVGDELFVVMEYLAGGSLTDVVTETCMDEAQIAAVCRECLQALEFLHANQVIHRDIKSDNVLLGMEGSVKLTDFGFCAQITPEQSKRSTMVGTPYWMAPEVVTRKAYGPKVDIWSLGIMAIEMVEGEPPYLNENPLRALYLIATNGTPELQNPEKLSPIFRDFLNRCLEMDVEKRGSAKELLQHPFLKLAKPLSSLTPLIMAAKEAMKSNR
Assay [17] has the same target. The conditions noted are these: at 10 µM.
Assay [18] concerns the target Serine/threonine-protein kinase Nek6 (Homo sapiens) (UniProt Q9HC98). The conditions noted are these: at 10 µM.

Serine/threonine-protein kinase Nek6 (Homo sapiens), sequence (Q9HC98 whole entry): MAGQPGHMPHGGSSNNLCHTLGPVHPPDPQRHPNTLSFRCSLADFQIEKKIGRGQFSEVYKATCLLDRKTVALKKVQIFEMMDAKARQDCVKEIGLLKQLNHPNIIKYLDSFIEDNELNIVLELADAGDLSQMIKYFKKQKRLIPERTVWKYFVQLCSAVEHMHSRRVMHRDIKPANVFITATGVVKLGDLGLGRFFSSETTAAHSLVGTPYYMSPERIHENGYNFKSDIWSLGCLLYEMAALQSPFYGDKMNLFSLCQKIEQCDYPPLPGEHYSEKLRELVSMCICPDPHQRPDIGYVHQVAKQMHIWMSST
Mast/stem cell growth factor receptor Kit (Homo sapiens), sequence (P10721 whole entry): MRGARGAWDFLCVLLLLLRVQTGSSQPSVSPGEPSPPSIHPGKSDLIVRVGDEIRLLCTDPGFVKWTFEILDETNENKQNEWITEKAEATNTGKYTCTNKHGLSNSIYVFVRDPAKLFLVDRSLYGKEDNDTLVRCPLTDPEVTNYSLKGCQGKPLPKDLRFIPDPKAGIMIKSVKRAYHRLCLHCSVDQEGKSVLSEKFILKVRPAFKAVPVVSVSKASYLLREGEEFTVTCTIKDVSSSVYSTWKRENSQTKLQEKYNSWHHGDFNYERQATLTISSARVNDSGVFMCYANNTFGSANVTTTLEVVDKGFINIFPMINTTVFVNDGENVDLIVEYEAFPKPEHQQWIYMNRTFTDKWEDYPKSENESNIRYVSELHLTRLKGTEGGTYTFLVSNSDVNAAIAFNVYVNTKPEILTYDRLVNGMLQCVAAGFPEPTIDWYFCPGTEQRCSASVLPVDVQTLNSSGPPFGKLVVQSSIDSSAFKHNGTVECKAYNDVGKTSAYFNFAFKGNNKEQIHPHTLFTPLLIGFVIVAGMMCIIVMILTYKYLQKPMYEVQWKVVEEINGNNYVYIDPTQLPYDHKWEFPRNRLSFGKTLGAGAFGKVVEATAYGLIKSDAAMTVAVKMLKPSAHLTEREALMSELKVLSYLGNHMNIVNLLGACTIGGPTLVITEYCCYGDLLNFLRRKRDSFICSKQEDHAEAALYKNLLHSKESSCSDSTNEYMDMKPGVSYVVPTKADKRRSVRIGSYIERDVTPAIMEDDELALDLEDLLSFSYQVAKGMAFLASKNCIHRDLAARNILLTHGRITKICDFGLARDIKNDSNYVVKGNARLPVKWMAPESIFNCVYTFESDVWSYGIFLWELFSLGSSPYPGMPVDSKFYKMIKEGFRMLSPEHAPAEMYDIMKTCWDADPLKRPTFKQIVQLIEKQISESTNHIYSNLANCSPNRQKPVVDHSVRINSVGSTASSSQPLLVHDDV
Proto-oncogene tyrosine-protein kinase Src (Homo sapiens), sequence (P12931 2-536 limits assumed): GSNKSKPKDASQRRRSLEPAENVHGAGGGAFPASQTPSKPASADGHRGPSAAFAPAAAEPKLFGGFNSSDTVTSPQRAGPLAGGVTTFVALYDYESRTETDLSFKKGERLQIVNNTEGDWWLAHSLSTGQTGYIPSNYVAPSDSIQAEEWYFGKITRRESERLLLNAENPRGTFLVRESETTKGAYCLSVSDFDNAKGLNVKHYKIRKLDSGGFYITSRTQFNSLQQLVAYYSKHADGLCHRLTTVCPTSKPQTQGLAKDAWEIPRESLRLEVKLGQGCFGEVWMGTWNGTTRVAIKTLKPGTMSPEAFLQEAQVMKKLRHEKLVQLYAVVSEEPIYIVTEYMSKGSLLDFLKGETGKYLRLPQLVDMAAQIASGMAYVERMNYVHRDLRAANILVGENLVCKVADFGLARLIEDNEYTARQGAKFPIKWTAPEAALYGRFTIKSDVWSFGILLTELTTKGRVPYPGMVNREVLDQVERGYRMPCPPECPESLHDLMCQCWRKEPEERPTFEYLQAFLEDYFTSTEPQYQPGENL

With `Cc1nc(-c2ccccc2)c(-c2ccncc2)o1`, the residual activity (usually the signal under treatment as a percentage of the control signal) turned out to be 124% in [1]; 98% in assay [2]; 113% in assay [3]; 81% in assay [4]; 109% in assay [5]; 103% in [6]. The residual activity is 116% in [7]; 94% in [8]; 83% in [9]; 56% in assay [10]; 105% (inactive) in assay [11]; 107% (inactive) in assay [12]. For the same compound, the residual activity is 106% (inactive) in assay [13]; 103% in [14]; 48% in [15]; 102% in assay [16]; 101% in assay [17].
As to `COc1ccc(OC)c2c(=S)c3ccccc3[nH]c12`, the residual activity in assay [1] stood at 93%; in [2], 93%; in assay [3], 118%; in assay [4], 93%; in [5], 100%; in assay [6], 84%. The residual activity in assay [7] was 119%; in [8], 76%; in assay [9], 115%; in assay [10], 86%; in assay [11] it was 97% (inactive); in [18] it was 91%. In addition, the residual activity in assay [12] is 103% (inactive); in assay [13] it was 97% (inactive); in assay [14], 85%; in assay [15], 76%; in assay [16], 90%; in [17], 73%.
Regarding `Cc1cccc(-c2[nH]c(C(C)(C)C)nc2-c2ccc3c(c2)OCO3)n1`, the residual activity in [3] is 91%; in [4], 102%; in assay [9] it was 93%; in assay [10] it was 65%; in assay [11], 90% (inactive); in assay [18] it was 107%. The residual activity in [12] was 94% (inactive); in [13], 95% (inactive); in [14] it was 94%; in [15], 87%; in assay [16] it was 103%; in assay [17] it was 91%.
For the compound `CC(C)n1cnc2/c(=N/c3cccc(Cl)c3)nc(NCCO)[nH]c21`, the residual activity came out at 108% in [1]; 94% in [2]; 54% in assay [3]; 7% in [4]; 114% in assay [5]; 96% in assay [6]. Further, the residual activity in [7] was 82%; in [8] it was 101%; in [9] it was 36%; in assay [10], 15%; in assay [11], 118% (inactive); in assay [18] it was 98%. Also, the residual activity in [12] is 102% (inactive); in assay [13], 84% (inactive); in [14], 88%; in assay [15], 70%; in assay [16] it was 109%; in [17], 98%.
As for `Cn1cc(/C=C2\C(=O)Nc3ccc(S(N)(=O)=O)cc32)c2ccccc21`, the residual activity worked out at 69% in assay [1]; 17% in [2]; 49% in assay [3]; 25% in assay [4]; 106% in assay [5]; 99% in [6]. The residual activity in [7] was 104%; in [8], 102%; in assay [9], 29%; in assay [10], 11%; in [11], 100% (inactive); in assay [18], 112%. Moreover, the residual activity in [12] is 103% (inactive); in assay [13] it was 89% (inactive); in [14], 104%; in [15], 84%; in assay [16], 124%; in [17] it was 91%.
Turning to `COc1cc2ncc(-c3ccccc3)nc2cc1OC`, the residual activity in [1] was determined as 84%; in [2], 24%; in assay [3], 88%; in assay [4], 95%; in [9], 63%; in assay [10], 47%. Moreover, the residual activity was 80% (inactive) in [11], 89% in assay [18], 100% in [14] and 93% in assay [15].
In the case of `N#CCCc1ccc2c(c1)-c1[nH]c3ccc([N+](=O)[O-])cc3c1CC(=O)N2`, the residual activity was 46% in assay [3]; 13% in assay [4]; 116% in assay [5]; 64% in [15]; 62% in assay [16]; 37% in assay [17].
Turning to `Cn1nc2c3c(cccc31)C(=O)c1ccccc1-2`, the residual activity in assay [1] was found to be 104%; in assay [2], 95%; in [4], 93%; in assay [5] it was 82%; in assay [6] it was 84%; in [8] it was 66%. For the same compound, the residual activity in assay [9] is 70%; in [10], 62%; in assay [11], 108% (inactive); in assay [18], 104%; in [12], 107% (inactive); in assay [13], 86% (inactive). For the same compound, the values for the residual activity in assay [15], in assay [16] and in assay [17] were 87%, 102% and 98%, respectively.
`O=c1cc(-c2cccc3c2Sc2ccccc2S3)oc(N2CCOCC2)c1`: the residual activity in assay [1] was 99%; in [2], 102%; in assay [3], 89%; in assay [4], 92%; in [5] it was 98%; in assay [6] it was 74%. The residual activity in assay [7] is 89%; in assay [8], 60%; in assay [9], 119%; in [10], 93%; in assay [11], 108% (inactive); in [18] it was 122%. In addition, the residual activity in assay [12] is 109% (inactive); in [13], 140% (inactive); in assay [14], 101%; in [15], 101%; in assay [16], 113%; in assay [17] it was 95%.
As for `Nc1ccc2ncnc(NCCc3ccc(Oc4ccccc4)cc3)c2c1`, the residual activity in [1] was 114%; in assay [2], 95%; in [3], 110%; in assay [4], 95%; in [6], 96%; in assay [7], 112%. Besides, the residual activity is 63% in assay [8]; 81% in assay [9]; 51% in [10]; 105% (inactive) in assay [11]; 120% in [18]; 111% (inactive) in assay [12]. For the same compound, the residual activity in assay [13] was 117% (inactive); in [14], 111%; in assay [15], 96%; in assay [16] it was 103%; in assay [17], 89%.
With `Cc1cncc2cccc(S(=O)(=O)N3CCCN(C(=O)CN)C[C@H]3C)c12`, the residual activity in assay [3] was 86%; in assay [4] it was 96%; in assay [11] it was 88% (inactive); in assay [12] it was 88% (inactive); in assay [13], 98% (inactive); in assay [14], 90%. Also, the residual activity is 86% in assay [15] and 82% in assay [17].
`N#Cc1cnc2cnc(NCc3cccnc3)cc2c1Nc1ccc(F)c(Cl)c1`: the residual activity was found to be 92% in assay [2]; 56% in [3]; 39% in assay [4]; 89% in assay [5]; 85% in assay [6]; 96% in [8]. In addition, the residual activity in [9] is 1%; in assay [10], -1%; in assay [14], 93%; in assay [15], 89%; in [16], 103%; in assay [17], 90%.
Consider `CC(=O)c1ccc(N2CCOCC2)cc1O`, for which the residual activity in assay [2] amounted to 101%; in [3] it was 86%; in assay [4], 93%; in [7], 104%; in assay [9] it was 55%; in assay [10] it was 46%. The residual activity in assay [12] was 98% (inactive); in [14] it was 97%; in assay [15] it was 83%; in [16], 104%; in [17] it was 97%.
Turning to `CCN(CC)C(=O)c1ccc(Nc2nc(OCC3CCCCC3)c3nc[nH]c3n2)cc1`, the residual activity in [1] was 33%; in assay [2], 5%; in assay [3] it was 62%; in assay [4], 12%; in assay [8], 55%; in assay [9], 58%. Further, the residual activity in assay [10] is 17%; in assay [18], 95%; in [12], 98% (inactive); in [13] it was 82% (inactive).
With `COc1cccc(-c2cc(=O)c3ccccc3o2)c1N`, the residual activity in [1] was 114%; in assay [2], 114%; in assay [3], 113%; in assay [4], 87%; in [5] it was 92%; in assay [6] it was 93%. In addition, the residual activity in [7] was 86%; in assay [8], 51%; in [9], 119%; in assay [10], 106%; in [11] it was 114% (inactive); in assay [18] it was 114%. The residual activity in [12] is 111% (inactive); in assay [13] it was 106% (inactive); in assay [14], 107%; in [15], 87%; in [16] it was 103%; in assay [17], 102%.
For `Cn1cnc2cc3c(Nc4cccc(Br)c4)ncnc3cc21`, the residual activity in assay [1] was determined as 114%; in [2], 92%; in [3], 64%; in assay [4], 32%; in assay [5] it was 102%; in assay [6], 105%. Also, the residual activity in assay [7] was 104%; in assay [8], 97%; in assay [9] it was 95%; in assay [10] it was 71%; in [11], 104% (inactive); in assay [18], 104%. Besides, the residual activity was 100% (inactive) in assay [12]; 103% (inactive) in assay [13]; 93% in [14]; 73% in assay [15]; 93% in assay [16]; 90% in assay [17].
